Screening results deposited in PubChem BioAssay by National Center for Advancing Translational Sciences (NCATS).
Hits are enriched below; roughly 12% of the tested compounds scored in any of these assays.
Sfp PPTase inh – blocks B. subtilis Sfp PPTase activity. Q9F4F7. Biochemical Sfp PPTase activity, qHTS. Potency, µM, for the others: largest response in the series, negative = inhibition, most hits filed as inhibitors. hit rate 3.5% among 310,000. AID 1490;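 further: the enzyme is Sfp with the accession as filed and its product quenches rhodamine fluorescence; 0% = enzyme reaction without inhibitor and -100% = no enzyme wells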
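Fluorescence-quenching assay with 15 nM Sfp, 5 uM rhodamine-CoA and 12.5 uM BHQ-2-labelled ybbR peptide in pH 7.6 Hepes/MgCl2 buffer. Enzyme was pre-incubated with compound for 15 min at room temperature. Rate was taken from the 30-min fluorescence change (525/598 nm).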
TDP1 inh – blocks human tyrosyl-DNA phosphodiesterase 1; Q9NUW8; recombinant TDP1, AlphaScreen DNA substrate cleavage; Potency, µM (titrated, usually from 130 µM), for inactives: top-dose activity change, negative = inhibition, actives largely listed as inhibitors; hit rate 0.28% among 350,000; further: on the % scale 0 is the no-effect control and ±100 the full control effect; nearly all actives have a fitted effect of over 40% in size
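Compounds were preincubated with Tdp1 (1 nM final) for 15 min at room temperature before substrate (15 nM final) started a 5 min reaction; beads (10 ug/ml final) were then added for 10 min before AlphaScreen detection.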
BAZ2B inh – inhibitors of human BAZ2B bromodomain. AlphaScreen BAZ2B-H3K14Ac peptide displacement. AID 504333. Q9UIF8. Potency, µM (top dose mostly 114 µM), inactives show top-dose activity change, negative = inhibition, actives largely listed as inhibitors. hit rate 4.4% among 360,000; further: on the % scale 0 is the no-effect control and ±100 the full control effect; nearly all actives have a fitted effect of over 60% in size
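Inhibition is scored as reduced AlphaScreen emission. The BAZ2B/b-H3(5-23)K14Ac complex (50 nM each) in PBS pH 7.4, 0.01% Tween-20 meets compound (up to 110 uM) for 30 min at RT before bead addition.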
JMJD2A Tudor – blocks the human JMJD2A Tudor domain; O75164; AlphaScreen JMJD2A-Tudor / H3K4me3 peptide binding; Potency, µM (series often up to 114 µM), without a hit: at the highest dose activity change, negative = inhibition, most hits filed as inhibitors; hit rate 4.4% among 390,000; further: on the % scale 0 is the no-effect control and ±100 the full control effect; nearly all actives have a fitted effect of over 50% in size
G9a inh – inhibitors of human histone lysine methyltransferase G9a; G9a H3K9 monomethylation, AlphaScreen, 2 h; Potency, µM (highest dose often 102 µM), for inactives: top-dose activity, negative = inhibition, usual class: inhibitors; hit rate 8.8% among 350,000; further: on the % scale 0 is the no-effect control and ±100 the full control effect; nearly all actives have a fitted effect of over 75% in size
Target sequence (Q96KQ7 913-1193 limits assumed): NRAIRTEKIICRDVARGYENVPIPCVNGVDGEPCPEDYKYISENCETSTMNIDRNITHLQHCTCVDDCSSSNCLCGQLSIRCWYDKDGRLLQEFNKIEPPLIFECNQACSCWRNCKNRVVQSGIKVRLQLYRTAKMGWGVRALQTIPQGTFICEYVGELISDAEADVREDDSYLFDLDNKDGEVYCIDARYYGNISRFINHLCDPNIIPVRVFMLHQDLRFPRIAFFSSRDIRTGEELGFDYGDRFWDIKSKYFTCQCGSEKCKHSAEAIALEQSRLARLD
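Quantitative HTS format: methyltransferase activity on a biotin-tagged H3K9 peptide is measured by AlphaScreen, using a rabbit anti-monomethyl-H3K9 antibody with streptavidin donor and anti-IgG acceptor beads. Final levels are 20 nM enzyme, 500 nM peptide, 20 uM SAM; 2 h RT.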
HP1b binding inh – inhibitors of HP1-beta chromodomain binding to methylated histone tails. P83916. AlphaScreen HP1-beta / biotin-H3K9me3 peptide binding. Potency, µM (highest dose often 114 µM), for inactives: top-dose activity change, negative = inhibition, most hits filed as inhibitors. hit rate 0.56% among 390,000; further: nearly all actives have a fitted effect of over 70% in size
Target sequence (P83916 whole entry, looked up): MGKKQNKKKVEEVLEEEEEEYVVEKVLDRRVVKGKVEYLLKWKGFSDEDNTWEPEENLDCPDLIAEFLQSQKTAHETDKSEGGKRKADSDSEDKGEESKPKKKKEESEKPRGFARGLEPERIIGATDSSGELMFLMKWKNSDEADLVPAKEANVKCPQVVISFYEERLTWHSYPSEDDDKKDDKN
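Compound inhibition of the preformed complex between 50 nM HP1-beta and 50 nM biotinylated H3K9me3 peptide was read by AlphaScreen. Buffer was PBS pH 7.4 with 0.01% Tween-20. Incubations ran 30 min at room temperature, with 10 ug/mL donor/acceptor beads.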
The depositor's hits bear a star; ? = inconclusive; . = no result given; ! = a repeat was not active; [ ] = dose if it differs, or a comment. The call rests on the fitted dose curve; in most records, active means well fitted curve in the direction sought with a large enough effect; inconclusive means small, poorly fitted or top-dose-only effect, or another doubt; inactive means no such curve, though single readings can be large; an effect the other way counts as inactive or inconclusive. Potency means the concentration at half of the fitted maximal effect.

SMILES | Sfp PPTase inh | TDP1 inh | BAZ2B inh | JMJD2A Tudor | G9a inh | HP1b binding inh
CC(C)CC(=O)Nc1ccc(C(=O)Cn2c(=O)oc3ccccc32)cc1 | 6% | -6% | ? | -30% | -4% | 8%
CCCC(C)C1(CC)C(=O)NC(=S)NC1=O (stereo unspecified) | 1% | 6% | . | . | 26%[59 µM] | .
O=c1c2ccccc2nc(CN2CCCCCC2)n1-c1ccc(F)cc1 | -5% | 3% | 0% | -22% | 28µM* | 25%
C[C@]12CC[C@H]3[C@@H](C[C@H](F)C4=CC(=O)CC[C@@]43C)[C@@H]1CC[C@@H]2O | -7% | 12% | . | . | 19%[59 µM] | .
CNCC(N)C(=O)O (stereo unspecified) | ? | 28% | . | . | . | .
COc1ccc(CCNCc2ccccc2F)cc1 | -1% | . | 45µM* | 20µM* | 7% | -29%
CNC(C)Cc1ccc(OC)cc1 (stereo unspecified) | -6% | 2% | . | . | . | .
Cc1cc(/C=C2\C(=O)NC(=O)N(c3ccc(F)cc3)C2=O)c(C)n1-c1cccc(C(=O)O)c1 | -16% | 0% | -36% | -26% | 35µM* | 6%
c1ccc(C[C@@H](c2ccccc2)N2CCCCC2)cc1 | -2% | 14%[56.1 µM] | . | . | . | .
CC(=O)CC(=O)C1C(=O)N(C)C(=O)N(C)C1=O | 0% | -6% | -10% | -10% | -28% | 28%
CCCN(CCC)[C@@H]1CCc2c(OC)cccc2[C@@H]1C | 6% | 7% | . | . | 15%[59 µM] | .
COc1cc(Cc2ccc(N)c(OC)c2)ccc1N | 7% | 0% | ? | ? | 71µM* | -21%
CCN1CCN(c2ccc(N)cc2)CC1 | 5% | 2% | -18% | -28% | 40µM* | 3%
O=C(CCl)c1ccc(Cl)cc1Cl | . | 7% | . | . | . | .
COc1cccc(C2Nc3ccccc3C(=O)N2Cc2ccccc2)c1 (stereo unspecified) | . | . | . | -1% | . | 73%
CCCN(CCC)c1c([N+](=O)[O-])cc(S(N)(=O)=O)cc1[N+](=O)[O-] | 14% | 15% | . | . | . | .
CCCC[N+](=O)[O-] | . | 12% | . | . | . | .
O=C1NC(=S)NC(=O)C1=Cc1ccc(Br)s1 | 16µM* | 10% | 56µM* | 28µM* | . | ?
CCOP(=S)(OCC)SCn1c(=O)oc2cc(Cl)ccc21 | 56µM* | ? | . | . | . | .
CSCCC(=O)Nc1cc(S(=O)(=O)N2CCOCC2)ccc1N1CCN(C)CC1 | 20% | 1% | -2% | -16% | ? | 19%
CC(=O)O[C@@H]1[C@@H](O)C2OC3C=C(C)C(=O)[C@@H](O)[C@]3(CO)C1(C)C21CO1 (stereo partly specified) | 2% | 4% | . | . | . | .
C=CCc1c(C)[nH]c(=S)c(C#N)c1C | 10µM* | 3% | -36% | 5µM* | 1.1µM* | 41%
CCCN1CCC[C@@H]2Cc3[nH]ncc3C[C@H]21 | -2% | 11% | . | -23% | 25µM*! | 8%
Cc1nc(C(=O)O)nn1-c1ccc([N+](=O)[O-])cc1 | 21% | . | ? | 5% | 50µM* | 19%
CN1[C@@H]2CC[C@H]1CC(O[C@@H](c1ccccc1)c1ccc(Cl)cc1)C2 (stereo partly specified) | ? | 12% | . | . | . | .
O=C1OC(=O)c2ccccc21 | . | 17% | . | . | . | .
COc1cc(/C=C2\C(=O)NC(=O)N(CCc3ccc(F)cc3)C2=O)ccc1O | ? | -5% | 0% | -10% | 40µM* | 32%
O=C(Cc1ccccc1)N1CCN(Cc2cccc(Cl)c2)CC1 | -18% | . | ? | 3.2µM* | 21%[0.501 µM] | ?
CCN1CCN(Cc2ccc(C)cc2)CC1 | 13% | -2% | -4% | 1% | ? | 36%
